Laboratory results as given in PubChem BioAssay AID1851 (National Center for Advancing Translational Sciences (NCATS), 2009).
About 5,800 (36%) of roughly 16,000 compounds were called active. Roughly 23% stayed inconclusive and do not appear here. The call rests on the fitted dose curve; in most records, active means well fitted curve in the direction sought with a large enough effect; inconclusive means small, poorly fitted or top-dose-only effect, or effect the other way; inactive means no such curve, though single readings can be large or run the other way. Some of the results follow.

target: Cytochrome P450 2C19 (Homo sapiens) (UniProt P33261); test: Cytochrome panel assay with activity outcomes; conditions: recombinant CYP, pro-luciferin dealkylation, luminescence, p450-cyp2c19; series mostly up to 57.1 µM
Sequence (P33261 whole entry, looked up): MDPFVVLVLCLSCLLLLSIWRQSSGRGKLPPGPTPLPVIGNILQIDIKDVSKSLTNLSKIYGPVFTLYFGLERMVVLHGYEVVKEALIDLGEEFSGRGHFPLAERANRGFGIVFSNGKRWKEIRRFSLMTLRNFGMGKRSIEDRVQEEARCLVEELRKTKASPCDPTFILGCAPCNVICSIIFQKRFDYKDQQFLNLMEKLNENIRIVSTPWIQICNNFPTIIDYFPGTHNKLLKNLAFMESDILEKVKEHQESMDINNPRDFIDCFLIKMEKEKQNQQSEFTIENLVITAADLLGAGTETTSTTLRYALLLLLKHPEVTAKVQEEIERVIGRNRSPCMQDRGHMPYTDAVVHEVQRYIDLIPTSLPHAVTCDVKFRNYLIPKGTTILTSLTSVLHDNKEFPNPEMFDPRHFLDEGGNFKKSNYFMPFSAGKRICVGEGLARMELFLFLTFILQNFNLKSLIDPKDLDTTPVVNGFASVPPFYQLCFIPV
On the % scale 0 is the no-effect control and ±100 the full control effect.

activity, negative = inhibition, inactive:
OCCCNc1ncnc2[nH]ncc12 36.5% [at 11.4 µM], C=CC[C@@H]1C=C[C@H](O/N=C(\C)CCN2CCCCc3nc(C)c(C)cc32)[C@H](CO)O1 21.2% [at 11.4 µM], c1ccc2sc(SCN(C3CCCCC3)C3CCCCC3)nc2c1 -38.6% [at 11.4 µM], Cc1sc2ccccc2[n+]1CCC(=O)O 13.1% [at 11.4 µM], Nc1nc(N)c2nn(-c3ccc(C(=O)O)cc3)nc2n1 19.9% [at 11.4 µM], CC1(CCC(=O)OC2CCCCC2)OCCO1 -35.8% [at 11.4 µM], CN(C)S(=O)(=O)Nc1ccccn1 -1.75% [at 11.4 µM], c1ccc2c(c1)C(=Nc1ccc(N=C3c4ccccc4-c4ccccc43)cc1)c1ccccc1-2 -36.8% [at 11.4 µM], O=C1[C@@H]2[C@H]3[C@H](O)[C@H](O)C/C(=N/OCc4ccccc4)[C@H]3CC[C@H]2C(=O)N1c1ccc(F)cc1F -4.38% [at 11.4 µM], COC(=O)[C@@H]1O[C@@H](SCCN)[C@@H](O)[C@H](O)[C@H]1O 31.9% [at 11.4 µM], NC[C@@H]1O[C@H](O[C@@H]2[C@H](O[C@@H]3O[C@H](CO)[C@@H](COC[C@H]4O[C@@H](CN)[C@@H](O)[C@@H](O)[C@@H]4N)[C@@H]3O)[C@@H](O)[C@@H](N)C[C@H]2N)[C@@H](N)[C@H](O)[C@@H]1O 20.1% [at 25.6 µM]

AC50, active:
CC(C)CC(=O)Nc1ccccc1-c1nnn(CC(=O)N2CCc3ccccc3C2)n1 14.1 µM, COc1ccc2cc3cc(C(=O)Nc4ccc5c(c4)OCO5)oc3nc2c1 7.08 µM, CCCCCCCNS(=O)(=O)c1cccc2c(Cl)cccc12 0.126 µM, Cn1cccc1C(=O)C(=O)Nc1cccc(Cl)c1Cl 3.16 µM, CCCNC(=O)OC[C@@H]1O[C@H](CCO/N=C\[C@@H](C)[C@H](OCc2ccccc2)C(C)C)C=C[C@@H]1Oc1ccc(OC)cc1 3.16 µM, Cc1ccc2nc(NC(=O)COC(=O)c3ccc(Br)o3)sc2c1 8.91 µM, c1ccc(-c2nc(-c3cccs3)[nH]c2-c2ccccc2)cc1 6.31 µM, O=C1/C(=C/c2cccnc2)SC(=S)N1Cc1ccco1 3.16 µM, O=C(CSc1nc2ccccc2s1)N1c2ccccc2Sc2ccc(C(F)(F)F)cc21 4.47 µM, Cc1cccc(NC(=O)Cn2c(=O)oc3ccccc32)c1 3.16 µM, O=C(c1ccccc1)c1ccc2nc(-c3ccc(NC(=O)c4ccccc4Br)cc3)[nH]c2c1 5.62 µM, COc1ccc(C(=O)NN)cc1COc1ccc(Br)cc1 0.251 µM, COc1ccc2[nH]cc(CCNc3ncnc4ccc(-c5ccccc5C#N)cc34)c2c1 2 µM, CN1CCN(c2ncncc2-c2ccccc2C(F)(F)F)CC1 15.8 µM, O=S(=O)(NCc1cc(-c2ccccc2Cl)no1)c1ccc(Cl)cc1 0.0562 µM, CCC(C)NC(=O)c1ccccc1NC(=O)Nc1ccccc1 (stereo unspecified) 10 µM, CCOC(=O)c1c(C)n(C)c2ccc(OC(=O)c3ccco3)cc12 5.01 µM, CCOC(=O)c1c(C)n(C)c2ccc(OC)c(NS(=O)(=O)c3ccc(Cl)s3)c12 0.282 µM, O=C(NC12CC3CC(CC(C3)C1)C2)c1ccc(COc2ccc(Cl)cc2[N+](=O)[O-])o1 3.55 µM, Cc1ccccc1-n1nc2c(c1NC(=O)c1c(-c3ccccc3Cl)noc1C)CSC2 11.2 µM, N#CCSc1nc2cc(C(=O)N3CCCC3)ccc2c(=O)n1Cc1ccccc1 11.2 µM, CNc1nc(-c2ccc(N(C)C)cc2)nc2ccccc12 25.1 µM, CCn1c(COc2ccc(C)cc2)nnc1SCc1ccc(C#N)cc1 15.8 µM, CCCCC[C@H](O)c1cccc(OCc2ccc3ccccc3n2)c1 6.31 µM, COc1ccc(C(O)P(=O)(OC(C)C)OC(C)C)cc1OC (stereo unspecified) 3.55 µM, CCCC(=O)Nc1ccc2nc(SCC(=O)Nc3ccc(N4CCOCC4)c(Cl)c3)sc2c1 3.98 µM, CO/N=C(/CNC(=O)c1cccc(Cl)c1)c1ccc(Cl)cc1 0.708 µM, O=C(C1CCN(S(=O)(=O)N2CCOCC2)CC1)N1CCN(c2ccccc2)CC1 25.1 µM, CCC1(C)CC(CCNS(=O)(=O)c2ccc(C)cc2)(c2ccc(C)cc2)CCO1 (stereo unspecified) 3.98 µM, CSc1nc(-c2ccc(C)cc2)[nH]c1S(=O)(=O)c1ccccc1 8.91 µM, COCCN(C(=O)C(C)C)c1nnc(-c2ccc(C)cc2)s1 7.94 µM, O=C1CN=C(Nc2ccc(Cl)cc2)N1c1ccccc1 11.2 µM, COc1ccc(CNC(=O)Cc2csc(Nc3nc(=S)[nH]c4ccccc34)n2)cc1 2.82 µM, O=[N+]([O-])c1ccc(N2CCCC2)cc1N1CCCC1 4.47 µM, CN(Cc1ccco1)c1cc(-c2ccccc2Cl)ncn1 7.94 µM, COc1cc(OC)cc(C(=O)Nc2ccccc2C(=O)N2CCCC2)c1 28.2 µM, O=C(CN(c1ccccc1)S(=O)(=O)c1ccccc1)NCCSCc1ccco1 8.91 µM, Cc1ccc(C(=O)N2CCN(C3c4cccc5cccc(c45)C3NS(=O)(=O)c3ccccc3)CC2)cc1 (stereo unspecified) 3.16 µM, c1cncc(CNc2ncncc2-c2ccc3c(c2)OCO3)c1 0.2 µM, CCNC(=O)NC(=O)CSc1nc2ccccc2n1CC(C)C 5.62 µM, S[C@@H]1CCCN(Cc2ccccc2)C1 3.16 µM, COc1ncc2nc(CCc3ccccc3)c(=O)n(C3CC3)c2n1 15.8 µM, CC1(C)Oc2ccc(NC(=O)c3ccco3)cc2O1 14.1 µM, COc1ccc(CNC(=O)C(c2ccc(C)cc2)N(Cc2cccs2)C(=O)c2ccc3c(c2)OCCO3)cc1 (stereo unspecified) 2.82 µM, O=C(NCc1ccc(F)cc1)C(c1ccncc1)N(C(=O)c1csnn1)C1CC1 (stereo unspecified) 3.55 µM, CCc1ccccc1N1C(=O)c2cccc3c(N4CCOCC4)c([N+](=O)[O-])cc(c23)C1=O 3.98 µM, c1cc(CSSCc2ccncc2)ccn1 1.26 µM, Cc1c(C(=O)NCCC2=CCCCC2)cccc1[N+](=O)[O-] 10 µM, C=CCn1c(NCc2ccccc2)nc2ccccc21 3.16 µM

AC50, inactive:
Cc1cnn(-c2cc(N/N=C/c3ccccc3F)ncn2)c1, O=C(c1ccco1)N1CCC2(CC1)CCN(c1ccc(-c3ccccc3)cc1)CC2, CN1CC[C@@]2(CCN3CCc4c(oc5ccccc45)[C@@H]3C2)N(C)C1=O, C=CC1=C(C(=O)O)N2C(=O)[C@@H](NC(=O)/C(=N\OCC(=O)O)c3csc(N)n3)[C@@H]2SC1, N[C@@H](C(=O)O)c1ccc(O)c(C(=O)O)c1, CC[N+](CC)(CC(=O)Nc1c(C)cccc1C)Cc1ccccc1, COc1ccc2cc3cc(C(=O)NCc4ccccn4)oc3nc2c1, Cc1nc2sccn2c(=O)c1Cl, CN(C)C(=O)CN(c1ccc2c(c1)OCO2)S(C)(=O)=O, CCC(C)NC(=O)Cn1cnc2sc(C)cc2c1=O (stereo unspecified), CS(=O)(=O)Nc1cccc(-c2ccc3ncnc(N4CCNCC4)c3c2)c1, Cc1cccc(NC(=S)NNC(=O)CC(C)O)c1C (stereo unspecified), COc1ccc(Cl)cc1N=Nc1ncc[nH]1, N[C@H](C(=O)O)[C@@H]1C[C@@H]1C(=O)O, N#Cc1cccc(-c2nc3cnc(N4CCNCC4)nc3n(C3CC3)c2=O)c1, Cc1ccccc1-c1nc(N2CCN(C)CC2)c2ccccc2n1, CN1CCN(C2=Nc3ccccc3Oc3ccc(Cl)cc32)CC1, Nc1nc2c(nc(Br)n2[C@@H]2O[C@H]3COP(=O)(O)O[C@@H]3[C@H]2O)c(=O)[nH]1, COc1ccccc1CNC(=O)C/C(C)=N/NC(=O)Cc1ccccc1, COc1ccc(C(=O)N2CCC3(CCN(Cc4ccc(C#N)cc4)CC3)CC2)cc1, CCCOc1ccccc1-c1nc2n[nH]nc2c(=O)[nH]1, CCOc1ccc(N=C2NC(=O)C(CC(=O)O)S2)cc1 (stereo unspecified), O=C(OCCN1CCCCC1)c1c[nH]c2ccccc12, COC(=O)N1CCC2(CC1)CN(C(=O)Nc1cccc(C#N)c1)C2, O=C(c1cc(C(F)(F)F)cc(C(F)(F)F)c1)N1CCC2(CC1)CCN(c1ccncc1)CC2, CC(=O)NCCNc1ncnc2ccc(-c3c(C)noc3C)cc12, Cc1ccc(C(=O)NC2CCCCCC2)cc1N1CCCC1=O, CN(C)Cc1ccccc1-c1cncnc1NCc1cccnc1, Cc1nc2ncnn2c(C)c1CCC(=O)NCc1ccccc1, CCc1ccc2c(-c3cccc(Cl)c3)nc(=O)n(CC)c2n1, O=c1cc(O)cc(/C=C\c2ccc(O)c(O)c2)o1, CNc1nc(-c2ccoc2)nc2ccccc12, Cc1ccc(/C=C/c2nnc(-c3ccc(C)cc3)o2)cc1, CCN1CCN(CCCNC(=O)c2cc3cc4ccc(OC)cc4nc3o2)CC1, COC(=O)N1CCC[C@@]2(CCN(c3ccncc3)C2)C1, Cc1cc(Nc2ccccc2)nc(N)n1
